Assay outcomes from PubChem BioAssay.
Rows were chosen to be rich in hits. Some 12% of all compounds tested hit in one or more screens of this group.
L major viab: reduces viability of Leishmania major promastigotes; resazurin fluorescence viability; inhibition, % at 10 µM; hit rate 9% among 200,000; AID 1063; in the data active means inhibition above about 50%;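 further: promastigotes grown with compound for 44 hours at 28 °C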
INS promoter inh: TRM-6 insulin promoter activity inhibition | TRM-6 cells (human fetal islet line), insulin promoter-eGFP reporter, imaging; reporter expression induced with tamoxifen | inhibition, % at 2 µM | hit rate 0.9% among 130,000;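 active means inhibition above the mean plus 3 SD, with well images judged a real hit on visual review, cut at about 60% in these data, passing the limit was not always enough; inconclusive means inhibition over the cutoff but images rejected on review; inactive means inhibition not above the cutoff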
WT yeast gro inh: growth inhibition of WT yeast, mitochondrial fusion screen. mitochondrial fusion phenotypic screen, WT strain. inhibition, % at 10 µM. hit rate 2.1% among 190,000. AID 1362; in the data active means inhibition above about 58%; tested in S. cerevisiae
Insulin prom up: MIN6 insulin promoter up-regulation | MIN6 insulin promoter-GFP reporter, high-content imaging; active compounds read high | z-score at 5 µM | hit rate 0.3% among 190,000 | AID 1625;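 active means z-score above 3 at 5 µM with at least 500 cells counted in the well; inconclusive means wells under 500 cells, flagged as cytotoxic or low count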
ROMK primary: modulates human ROMK potassium channel activity | hit rate 2% among 130,000 | B-score at 10 µM | P48048 | Tet-inducible ROMK, thallium flux fluorescence; actives lie on both sides;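 active means signal ratio slope over the read window, or its plate-corrected B-score, at least 3 SD from the plate mean, either direction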;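 further: B-score of the F/F0 ratio slope over 7 to 12 s after thallium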
Cl transport mod: modulators of human KCC2 chloride dependent transport | AID 1456 | Q9H2X9 | hit rate 2.2% among 190,000 | KCC2 cells, thallium flux FluoZin-2 fluorescence | B-score of Tl+ flux slope (higher = more flux/activation; lower = inhibition) at 10 µM;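 active means thallium flux slope and its plate-corrected score both differing from the plate sample mean at a set confidence after two filtering rounds, in either direction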;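 further: slope of fluorescence scaled to starting intensity during 10 to 20 s after thallium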
Target sequence (Q9H2X9 whole entry, looked up): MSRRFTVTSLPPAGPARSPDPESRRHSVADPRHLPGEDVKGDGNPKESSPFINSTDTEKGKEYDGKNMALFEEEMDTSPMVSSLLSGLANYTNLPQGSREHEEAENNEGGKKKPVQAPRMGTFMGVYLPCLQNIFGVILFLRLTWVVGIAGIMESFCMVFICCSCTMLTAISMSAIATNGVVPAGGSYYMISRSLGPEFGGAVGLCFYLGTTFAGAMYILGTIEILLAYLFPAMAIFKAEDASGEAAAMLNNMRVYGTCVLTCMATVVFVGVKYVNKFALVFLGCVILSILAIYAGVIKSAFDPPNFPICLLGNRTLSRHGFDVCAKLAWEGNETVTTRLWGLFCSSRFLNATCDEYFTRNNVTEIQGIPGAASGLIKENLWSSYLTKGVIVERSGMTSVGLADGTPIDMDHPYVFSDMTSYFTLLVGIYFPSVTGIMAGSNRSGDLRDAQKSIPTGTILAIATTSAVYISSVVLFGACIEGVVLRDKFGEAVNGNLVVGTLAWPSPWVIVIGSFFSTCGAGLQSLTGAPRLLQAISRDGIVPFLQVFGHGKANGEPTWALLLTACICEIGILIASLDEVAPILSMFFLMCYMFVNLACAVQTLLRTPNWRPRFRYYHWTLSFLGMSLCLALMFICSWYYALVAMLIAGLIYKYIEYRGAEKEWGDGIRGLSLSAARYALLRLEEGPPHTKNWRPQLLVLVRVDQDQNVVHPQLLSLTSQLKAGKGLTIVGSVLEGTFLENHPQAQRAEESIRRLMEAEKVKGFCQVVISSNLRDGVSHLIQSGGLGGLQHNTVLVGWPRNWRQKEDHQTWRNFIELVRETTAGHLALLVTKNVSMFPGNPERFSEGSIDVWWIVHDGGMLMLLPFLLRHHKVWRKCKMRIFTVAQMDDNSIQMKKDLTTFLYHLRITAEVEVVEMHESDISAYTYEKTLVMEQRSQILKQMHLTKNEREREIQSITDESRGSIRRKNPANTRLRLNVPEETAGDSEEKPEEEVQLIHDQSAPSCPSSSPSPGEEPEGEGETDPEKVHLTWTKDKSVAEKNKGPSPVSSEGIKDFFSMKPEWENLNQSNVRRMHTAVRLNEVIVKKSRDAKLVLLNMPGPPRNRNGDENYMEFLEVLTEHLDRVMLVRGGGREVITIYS
KCC2 sec1: confirmation of human KCC2 transport modulators; normalised thallium flux (F/F0 slope) at 10 µM; HEK293-KCC2, thallium flux, FluoZin2 fluorescence; active compounds read high; shares compounds with Cl transport mod; hit rate 15% among 3,700;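 active means thallium flux slope above the same plate's solvent-only control mean plus 3 SD; inconclusive means the two replicate wells disagree; inactive means no significant difference from solvent-only control wells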
KCC2 bumet counter: thallium flux persisting under bumetanide in KCC2 cells, counter-screen secondary assay; AID 1714; HEK293-KCC2 + bumetanide/ouabain, thallium flux FluoZin2; active compounds read high; hit rate 49% among 3,700; shares compounds with Cl transport mod; normalized thallium flux at 10 µM;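 active means thallium entry rate above the same plate's blocked-transporter control wells by more than 3 SD; inconclusive means the two repeat wells disagree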;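 further: raw slope of fluorescence over initial fluorescence between 10 and 20 s after thallium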
KCC2 secondary2: KCC2 (human) modulation, second secondary assay | hit rate 23% among 3,700 | normalized thallium flux at 10 µM | HEK293-KCC2, thallium flux FluoZin2 fluorescence; actives lie on both sides; F/F0 rise rate, 10–20 s post-thallium | shares compounds with Cl transport mod;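 active means thallium flux slope more than 3 SD above or below the plate's solvent-only control mean, mostly below; inconclusive means the two repeat wells disagreed; inactive means no significant shift from solvent-only controls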;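 further: raw slope with 0.1% DMSO as baseline and bumetanide as block control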
HEK counter1: counter-screen for KCC2 modulators: effect in parental HEK293 cells; hit rate 46% among 3,700; thallium flux FluoZin2, ouabain; baseline-ratio fluorescence slope, 10–20 s after thallium; shares compounds with Cl transport mod; thallium flux rate (normalised fluorescence) at 10 µM; AID 1716;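 active means thallium flux rate significantly above the same plate's solvent-only control wells, beyond their mean plus 3 SD; inconclusive means the two replicate wells gave conflicting results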
KCC2 retest ouab: confirmation of human KCC2 modulators with ouabain; shares compounds with Cl transport mod; HEK293-KCC2, thallium flux FluoZin2 fluorescence; bidirectional: low = inhibitor, high = activator; raw Tl+ flux slope (below DMSO = inhibition, above = activation) at 10 µM; hit rate 48% among 3,700; AID 1717;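 active means thallium flux slope beyond 3 SD from same-plate DMSO control mean in most replicates, usually higher, sometimes lower; inconclusive means repeat tests gave conflicting results; inactive means no significant difference from controls in most replicates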;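 further: slope of initial-normalized fluorescence between seconds 10 and 20 after thallium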
HEK counter2: counter-screen for KCC2 modulators: effect in parental HEK293 cells; shares compounds with Cl transport mod; thallium flux FluoZin-2 fluorescence slope; thallium flux slope at 10 µM; hit rate 33% among 3,700; AID 1718;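 active means thallium flux slope above the same plate's solvent-control mean plus 3 SD in both duplicate wells; inconclusive means duplicate wells that disagreed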;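 further: run without ouabain in cells lacking the KCC2 cotransporter; slope of fluorescence scaled to its starting value between 10 and 20 s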
Starred values were filed as active, the others as inactive; ? = inconclusive; · = not tested or not shown.

SMILES	L major viab	INS promoter inh	WT yeast gro inh	Insulin prom up	ROMK primary	Cl transport mod	KCC2 sec1	KCC2 bumet counter	KCC2 secondary2	HEK counter1	KCC2 retest ouab	HEK counter2
COC(C[C@H](O)C[C@H](O)COCc1ccccc1)OC	·	·	·	0.47	·	0.81	·	·	·	·	·	·
O=c1[nH]c(Cc2ccccn2)nc2scc(-c3ccccc3Cl)c12	9	-12	-1	0.59	0.54	-0.64	·	·	·	·	·	·
CCCCC(=O)NC(=S)NNC(=O)CCc1ccccc1	·	·	·	0.14	·	6.9	·	·	·	·	·	·
COc1cc(/C=N/n2cc(-c3ccccc3)[nH]c2=S)cc(OC)c1O	·	·	·	-0.73	·	0.33	·	·	·	·	·	·
Cc1ccc(/C(N)=N/OC(=O)COc2ccccc2Cl)cc1	-6	-8	1	0.46	·	·	·	·	·	·	·	·
O=C(Nc1ccc2c(c1)OCO2)c1cc(-c2cccnc2)nc2ccccc12	11	·	20	-0.76	-0.0069	0.82	·	·	·	·	·	·
CCOc1ccc(C2=Nn3c(nnc3-c3ccccn3)SC2)cc1	5	·	-9	0.67	0.2	-0.76	0.01	0.0062	0.034	0.0064	0.022	0.01
CCOc1ccc(NC(=O)CSc2ncc(-c3ccc(F)cc3)n2Cc2ccco2)cc1	·	·	·	0.4	·	-0.016	·	·	·	·	·	·
Cc1ccc(NC(=O)CSc2n[nH]c(-c3ccco3)n2)c(C)c1	4	20	-11	-0.85	0.39	-0.54	·	·	·	·	·	·
CC(C)Cn1c(SCC(=O)N2CCCCC2)nc2ccccc2c1=O	24	-269	-1	-0.2	-1.4	-0.38	·	·	·	·	·	·
CCc1ccccc1NC(=O)Nc1cccn(Cc2ccc(F)cc2)c1=O	0	·	14	-0.11	0.81	-0.49	·	·	·	·	·	·
Cc1ccc(C(=O)N(CN2CCCC2=O)c2ccccc2)cc1C	0	·	-12	0.63	0.17	·	0.0086	0.0064	0.028	0.0073	0.02	0.0098
Cc1ccc(C)c(NC(=S)NNC(=O)c2csc(C)c2C)c1	-1	19	-3	-0.48	·	11*	0.016*	0.041*	0.038	0.04*	0.042*	0.015*
Cc1ccc(C(=S)N2CCN(Cc3ccccc3)CC2)cc1	8	15	22	-0.26	-0.062	-3.3*	?	0.0064	0.031	0.0076	0.015*	0.011
CCNC(=S)N/N=C(\C)c1ccc2ccccc2c1	12	·	72*	-0.51	-0.75	20*	0.011	0.033*	0.035	?	0.031*	0.013
COc1ccc(-c2cc(C(=O)OCC(=O)c3c(N)n(C)c(=O)n(C)c3=O)c3ccccc3n2)cc1	2	-58	9	-0.26	0.09	-4.8*	0.0087	0.0058	0.029	0.0071	0.021	?
CC(C)(C)OC(=O)NCCc1nnc(SCC(=O)Nc2cccc(Cl)c2)o1	-4	9	5	0.09	·	·	·	·	·	·	·	·
Cc1ccccc1-n1nnnc1SC(C)C(=O)NC1CCCc2ccccc21 (stereo not given)	2	-31	28	-0.49	·	-3.5*	0.0063	0.0045	0.034	0.0037	0.017*	0.011
Cn1cc(Cl)c(C(=O)NC(=S)Nc2sc3c(c2C#N)CCCCC3)n1	45	-35	-19	0.79	0.17	11*	0.0074	0.021*	?	0.019*	0.033*	0.021*
CCNC(=O)CC1C(=O)N(c2ccc(F)cc2)C(=O)N1CCC(C)C (stereo not given)	-1	-11	5	-0.01	·	0.34	·	·	·	·	·	·
Cc1ccc(C(=O)N2C(=S)C(c3ccc(F)cc3)=NC23CCN(C)CC3)cc1	-2	·	1	-0.33	·	1.3	·	·	·	·	·	·
Cc1cccc(-c2noc(CCCC(=O)Nc3cccnc3)n2)c1	2	·	-14	·	·	-5.1*	0.0069	0.0045	0.031	0.0083	0.019	0.011
CCOc1ccccc1NC(=S)N(CCCN1CCOCC1)Cc1cn(C)c2ccccc12	65*	-3	8	·	-1.8	-4.7*	0.0073	0.0047	0.029	?	0.019	0.011
Cc1nc(SCC(=O)NC(C)(C#N)C2CC2)c2c(-c3cccs3)csc2n1 (stereo not given)	2	-73	16	-1.1	-1.3	5.1*	0.011	0.026*	0.03	0.013*	0.033*	0.011*
O=C(CSc1nnc(Cc2ccccc2)o1)N1CCCc2ccccc21	-7	26	13	0.53	-0.61	-6.1*	0.0056	0.0038	0.021*	0.0068	0.012*	?
SMILES	L major viab	INS promoter inh	WT yeast gro inh	Insulin prom up	ROMK primary	Cl transport mod	KCC2 sec1	KCC2 bumet counter	KCC2 secondary2	HEK counter1	KCC2 retest ouab	HEK counter2
COc1ccc(/C=N/NC(=S)Nc2c(C)n(C)n(-c3ccccc3)c2=O)cc1OC	·	·	·	-0.09	·	-0.57	·	·	·	·	·	·
Cc1cc(C(=O)CN2C(=O)C(=O)N(C)C2=O)c(C)n1-c1cccc(S(=O)(=O)N2CCOCC2)c1	·	·	·	-0.03	·	0.63	·	·	·	·	·	·
CCCCCC(=O)NNC(=O)c1c(O)c2ccccc2n(CC)c1=O	-2	-7	-14	-1.5	1.5	3.5*	0.0062	0.014*	0.033	0.013*	?	0.015*
CC1CC(C)CN(C(=O)CCCn2c(=S)[nH]c3ccccc3c2=O)C1 (stereo not given)	10	·	-14	-0.35	-1.4	5.4*	0.0054	0.029*	0.035	0.011*	?	?
CCc1ccccc1NC(=O)CN(C)C(=O)CN1C(=O)NC2(CCCCCC2)C1=O	-2	·	7	0.39	0.39	·	·	·	·	·	·	·
Cc1cc(C)nc(NS(=O)(=O)c2ccc(NC(=O)c3cccs3)cc2)n1	-3	21	23	0.16	1.5	0.52	·	·	·	·	·	·
O=C(CSc1nc2cccnc2n1Cc1ccccc1)NC1CCCCC1	9	-47	2	·	-0.91	-0.016	·	·	·	·	·	·
Cn1c(/N=C/c2ccc3c(c2)OCO3)nc2ccccc21	4	·	43	·	0.55	-3.1*	0.0075	0.0044	?	0.0073	0.017*	0.01
COc1cccc(/C(O)=C2/C(=O)C(=O)N(c3ccccn3)C2c2ccc(OC)c(OC)c2)c1 (stereo not given)	-5	4	-23	·	·	·	·	·	·	·	·	·
Cc1ccc([N+](=O)[O-])c(OCC(=O)OCC(=O)c2ccccc2)c1	-4	·	-16	0.43	·	-0.93	·	·	·	·	·	·
Cc1ccc(C(=O)NNC(=O)CSc2nnc3c(n2)[nH]c2ccc(C)cc23)cc1	-4	·	-23	1.1	-0.35	5.4*	0.0065	0.0043	0.032	0.0073	0.018	0.011
